GSTO1 inh: counter-screen for RBBP9 inhibitors: inhibitors of human GSTO1; recombinant GSTO1, activity-based probe fluorescence polarization; inhibition, % at 5.96 µM; 300,000 tested, 1.1% active;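 active = inhibition above the campaign mean inhibition plus 3 SD, cut at about 35% in these data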
Target sequence (P78417 whole entry, looked up): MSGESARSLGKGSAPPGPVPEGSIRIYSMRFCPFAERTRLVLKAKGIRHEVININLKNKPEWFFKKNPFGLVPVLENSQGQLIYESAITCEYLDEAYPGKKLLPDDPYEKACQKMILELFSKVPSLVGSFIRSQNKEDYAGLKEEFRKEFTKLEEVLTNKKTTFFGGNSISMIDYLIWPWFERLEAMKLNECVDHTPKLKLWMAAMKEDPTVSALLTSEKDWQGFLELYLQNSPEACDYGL
PAD4 FP inh: PAD4 (human) enzyme inhibition | AID 485272 | recombinant PAD4, RCA probe fluorescence polarization | 330,000 tested, 0.41% active | inhibition, % at 6.36 µM | Q9UM07;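 active = percent inhibition above a cutoff equal to the mean of all tested compounds plus 3 SD, cut at about 15% in these data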
ZTA counter: blocks Epstein-Barr virus ZTA, an EBNA-1 counter-screen; P03206; ZTA-DNA binding, fluorescence polarization; inhibition, % at 11 µM; 320,000 tested, 0.15% active; in the data active = inhibition above about 33%
LYPLA1 counter: counter-screen for PME1 inhibitors: inhibitors of human LYPLA1. O75608. recombinant LYPLA1, FP-Rh probe fluorescence polarization. inhibition, % at 5.9 µM. 320,000 tested, 0.16% active;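 active = inhibition above the mean of all tested compounds plus 3 SD, set per campaign, cut at about 14% in these data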;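 note: inhibitors block serine hydrolase probe labeling of LYPLA1 so polarization falls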
LYPLA2 inh: blocks human lysophospholipase 2, a PME1 counter-screen; O95372; recombinant LYPLA2, FP-Rh probe fluorescence polarization; inhibition, % at 5.9 µM; 320,000 tested, 0.38% active;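 active = inhibition above the screen-wide mean plus 3 SD, limit set per campaign, cut at about 26% in these data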
Target sequence (O95372 whole entry, looked up): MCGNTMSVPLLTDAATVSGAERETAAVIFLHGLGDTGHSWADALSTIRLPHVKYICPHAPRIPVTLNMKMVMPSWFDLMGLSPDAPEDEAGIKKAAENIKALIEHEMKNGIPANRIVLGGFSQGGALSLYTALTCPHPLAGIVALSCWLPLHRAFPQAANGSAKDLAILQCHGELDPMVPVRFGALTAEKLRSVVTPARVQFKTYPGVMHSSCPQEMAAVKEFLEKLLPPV
EBNA-1 inh: blocks EBNA-1 binding to DNA. inhibition, % at 14.8 µM. AID 1950. 300,000 tested, 0.34% active. EBNA-1 DNA binding, fluorescence polarization; in the data active = inhibition above about 28%
LYPLA1 conf: counter-screen for PME1 inhibitors: confirmation of human LYPLA1 inhibitors | shares compounds with LYPLA1 counter | recombinant LYPLA1, FP-Rh probe fluorescence polarization | inhibition, % at 5.9 µM | 480 tested, 69% active;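 active = mean inhibition across replicates above the hit cutoff set in the primary screen, cut at about 15% in these data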;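 note: loss of FP-Rh probe labeling of LYPLA1 seen as lower polarization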
Hits are given with their value. Compounds with a hit are over-represented: about 1.7% of the library has one in this group of screens.

For O=C(Cn1nc2n(c1=O)-c1ccccc1SC2)N/N=C/c1ccncc1 the results were GSTO1 inh inactive, PAD4 FP inh inactive, ZTA counter inactive, LYPLA1 counter inactive, LYPLA2 inh inactive and EBNA-1 inh inactive.
COC(=O)c1ccc(COc2ccccc2/C=C(\C#N)C(=O)Nc2ccc(C)cc2C)cc1 was read as GSTO1 inh inactive, PAD4 FP inh inactive, ZTA counter inactive, LYPLA1 counter 16, LYPLA2 inh inactive, EBNA-1 inh inactive and LYPLA1 conf inactive.
`CN(C)C=Nc1c(Br)cc(Br)c2nonc12` gave GSTO1 inh inactive, PAD4 FP inh inactive, ZTA counter inactive, LYPLA1 counter 14, LYPLA2 inh inactive, EBNA-1 inh inactive and LYPLA1 conf inactive.
For COC(=O)/C(C#N)=C\c1c(OC)[nH]c2ccccc12 the results were GSTO1 inh inactive, PAD4 FP inh inactive, ZTA counter inactive, LYPLA1 counter 20, LYPLA2 inh inactive, EBNA-1 inh inactive and LYPLA1 conf inactive.
For Cc1ccc2c(c1)Oc1ccc([N+](=O)[O-])cc1C(=O)N2 the results were GSTO1 inh inactive, PAD4 FP inh inactive, ZTA counter inactive, LYPLA1 counter inactive, LYPLA2 inh inactive and EBNA-1 inh inactive.
CC(OC(=O)CC1CCCCC1)C(=O)Nc1cccc(C#N)c1 (stereo not drawn) was read as GSTO1 inh inactive, PAD4 FP inh inactive, ZTA counter inactive, LYPLA1 counter inactive, LYPLA2 inh inactive and EBNA-1 inh inactive.
Screening O=C(CSc1nnc(-c2ccco2)o1)N1CCN(c2ccccc2)CC1 returned GSTO1 inh inactive, PAD4 FP inh inactive, ZTA counter inactive, LYPLA1 counter 20, LYPLA2 inh inactive, EBNA-1 inh inactive and LYPLA1 conf 28.
COCCn1c(=O)[nH]c2cc(C(=O)N3CCN(c4cccc(Cl)c4)CC3)ccc2c1=O was read as GSTO1 inh inactive, PAD4 FP inh inactive, ZTA counter inactive, LYPLA1 counter 52, LYPLA2 inh inactive, EBNA-1 inh inactive and LYPLA1 conf inactive.
`COc1cc(-c2nc(C)c(C(C)=O)n2O)ccc1OCC(=O)Nc1ccc(Cl)cc1` gave GSTO1 inh inactive, PAD4 FP inh inactive, ZTA counter inactive, LYPLA1 counter inactive, LYPLA2 inh inactive and EBNA-1 inh inactive.
For COc1cccc(-n2c(SCC(=O)NCC3CCCO3)nc3c(c2=O)SCC3)c1 (stereo not drawn) the results were GSTO1 inh inactive, PAD4 FP inh inactive, ZTA counter inactive, LYPLA1 counter inactive, LYPLA2 inh inactive and EBNA-1 inh inactive.
For Cc1ccc2c(c1)N(CC(=O)N1CCCCCC1)C(=O)C(C)O2 (stereo not drawn) the results were GSTO1 inh inactive, PAD4 FP inh inactive, ZTA counter inactive, LYPLA1 counter inactive, LYPLA2 inh inactive and EBNA-1 inh inactive.
For Cn1c(O)c(/C=N/NC(=O)c2cc3ccccc3cc2O)c2ccccc21 the results were GSTO1 inh inactive, PAD4 FP inh inactive, ZTA counter inactive, LYPLA1 counter 15, LYPLA2 inh inactive, EBNA-1 inh inactive and LYPLA1 conf 16.
COc1ccc2c(c1)CCc1c(C(=O)N3CCCc4ccccc43)noc1-2 was read as GSTO1 inh inactive, PAD4 FP inh inactive, ZTA counter inactive, LYPLA1 counter 34, LYPLA2 inh inactive, EBNA-1 inh inactive and LYPLA1 conf 35.
Screening O=C1C(Cc2c[nH]c3ccccc23)NC(=S)N1Cc1ccccc1 (stereo not drawn) returned GSTO1 inh inactive, PAD4 FP inh inactive, ZTA counter inactive, LYPLA1 counter 38, LYPLA2 inh inactive, EBNA-1 inh inactive and LYPLA1 conf inactive.
For CCN(CC)S(=O)(=O)c1cccc(-c2nnc(SCCOc3ccccc3)o2)c1 the results were GSTO1 inh inactive, PAD4 FP inh inactive, ZTA counter inactive, LYPLA1 counter 41, LYPLA2 inh inactive, EBNA-1 inh inactive and LYPLA1 conf 51.
CCN(c1ccc(NC(=O)c2ccc(N3CCCC3=O)cc2)cc1)C(C)C was read as GSTO1 inh inactive, PAD4 FP inh inactive, ZTA counter inactive, LYPLA1 counter 16, LYPLA2 inh inactive, EBNA-1 inh inactive and LYPLA1 conf 17.
`CCCCOc1ccc(C2NC(=O)NC(C)=C2C(C)=O)cc1OCC` (stereo not drawn) gave GSTO1 inh inactive, PAD4 FP inh inactive, ZTA counter inactive, LYPLA1 counter inactive, LYPLA2 inh inactive and EBNA-1 inh inactive.
Screening CCN(CC(=O)Nc1ccc(NC(C)=O)cc1)c1ccc(C(F)(F)F)cn1 returned GSTO1 inh inactive, PAD4 FP inh inactive, ZTA counter inactive, LYPLA1 counter inactive, LYPLA2 inh inactive and EBNA-1 inh inactive.
Screening O=C(Nc1cccc2ncccc12)c1ccc(Cl)cc1 returned GSTO1 inh inactive, PAD4 FP inh inactive, ZTA counter inactive, LYPLA1 counter 29, LYPLA2 inh inactive, EBNA-1 inh inactive and LYPLA1 conf inactive.
CCN(CC)S(=O)(=O)c1cccc(-c2nnc(SCCOc3ccccc3C)o2)c1 was read as GSTO1 inh inactive, PAD4 FP inh inactive, ZTA counter inactive, LYPLA1 counter 29, LYPLA2 inh inactive, EBNA-1 inh inactive and LYPLA1 conf 34.
Screening CC(C)N1CCN(Cc2cc3ccccc3[nH]2)CC1CCO (stereo not drawn) returned GSTO1 inh inactive, PAD4 FP inh inactive, ZTA counter inactive, LYPLA1 counter inactive, LYPLA2 inh inactive and EBNA-1 inh inactive.
For CN1CCN(CCCNC(=O)c2ccc(/C=C3\Oc4ccccc4N(Cc4ccccc4F)C3=O)cc2)CC1 the results were GSTO1 inh inactive, PAD4 FP inh inactive, ZTA counter inactive, LYPLA1 counter inactive, LYPLA2 inh inactive and EBNA-1 inh inactive.
Cc1ccc(CNC(=O)C2CCN(S(=O)(=O)c3ccc4c(c3)CC(C)N4C(=O)C3CCC3)CC2)o1 (stereo not drawn) was read as GSTO1 inh inactive, PAD4 FP inh inactive, ZTA counter inactive, LYPLA1 counter 16, LYPLA2 inh inactive, EBNA-1 inh inactive and LYPLA1 conf 19.
Screening COc1ccccc1CCN=C(N)NS(=O)(=O)c1ccccc1F returned GSTO1 inh inactive, PAD4 FP inh inactive, ZTA counter inactive, LYPLA1 counter inactive, LYPLA2 inh inactive and EBNA-1 inh inactive.
`CC(C)(C)OC(=O)N[C@@H](Cc1c[nH]c2ccccc12)c1nnc(SCC(N)=O)o1` gave GSTO1 inh inactive, PAD4 FP inh inactive, ZTA counter inactive, LYPLA1 counter inactive, LYPLA2 inh inactive and EBNA-1 inh inactive.
CC(C)Sc1nnc([C@H](Cc2c[nH]c3ccccc23)NC(=O)OC(C)(C)C)o1 was read as GSTO1 inh inactive, PAD4 FP inh inactive, ZTA counter inactive, LYPLA1 counter 46, LYPLA2 inh inactive, EBNA-1 inh inactive and LYPLA1 conf inactive.
`Cc1ccc(NC(=O)c2c(C(=O)Nc3ccccc3)sc3nc(C)cc(=O)n23)cc1` gave GSTO1 inh inactive, PAD4 FP inh inactive, ZTA counter inactive, LYPLA1 counter inactive, LYPLA2 inh inactive and EBNA-1 inh inactive.
For CC(C)(C)N(Cc1ccccc1)C(=O)c1cccs1 the results were GSTO1 inh inactive, PAD4 FP inh inactive, ZTA counter inactive, LYPLA1 counter inactive, LYPLA2 inh inactive and EBNA-1 inh inactive.
